The text below walks through data of PubChem BioAssay.

Experiment [1] relates to Wnt5a (protein binding on small-molecule microarray). The experiment in a line: small molecules binding Wnt5a protein – biophysical, small-molecule microarray, 635/667 nm fluorescence, primary screen (AID 1142).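 Note: fluorescence read at 667 nm with signal to noise per printed feature.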 As to conditions: 635 nm fluorescence, higher = more signal.
The nature of experiment [2]: ATP-based viability of Huh7 replicon cells – cell-based, CellTiter-Glo luminescence, basal, 48 h, cytotoxicity control for HCV replication inhibitor project, primary screen (AID 1143).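 Note: Huh7 hepatoma cells carrying a hepatitis C replication reporter with no stimulus; test concentration not given here.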 As to conditions: higher = more signal, called active from +8 up or from −8 down.
The nature of experiment [3]: Pseudomonas biofilm growth suppression – PAO1 strain, BacTiter-Glo luminescence, LB-PBS, primary screen (AID 1144). As to conditions: P. aeruginosa PAO1 biofilm, 12 h, higher = more signal.
The nature of experiment [4]: basal CRE-LacZ reporter activity in PC12 – cell-based, unstimulated, primary screen (AID 1145). As to conditions: no forskolin, luminescence, 4.5 h, higher = more signal, called active from +8 up or from −8 down.
The nature of experiment [5]: forskolin-driven CRE-LacZ activity in PC12 – cell-based, CRE-LacZ reporter, forskolin-stimulated, primary screen (AID 1146).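 Note: PC12 cells with 6xCRE LacZ reporter stimulated by forskolin 10 µM; beta-galactosidase reporter signal reflecting CREB driven transcription.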 The conditions noted are these: luminescence, 4.5 h, higher = more signal, called active from +8 up or from −8 down.
Experiment [6] has as its target Streptavidin (Streptomyces avidinii) (UniProt P22629). The experiment in a line: compounds binding control protein streptavidin – biophysical, small-molecule microarray, 635/667 nm fluorescence, artefact control for SMM compound annotation, primary screen (AID 1147).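 Note: signal reflects streptavidin binding to arrayed compounds as a control protein.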 As to conditions: higher = more signal.
Experiment [7] is described as follows: probe aInhba binding on compound microarray – biochemical, small-molecule microarray, 635/667 nm fluorescence, primary screen (AID 1148).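 Note: score merges 667nm spot fluorescence with signal-to-noise for antibody binding to printed compounds.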 As to conditions: higher = more signal.
The target of experiment [8] is Torsin-1A (Homo sapiens) (UniProt O14656). Description: TOR1A wild-type binding on microarray – cell lysate, small-molecule microarray, lysate, 635/667 nm, primary screen (AID 1149). As to conditions: COS7 hTOR1A-WT lysate, 635 nm fluorescence, higher = more signal.
The target is the same in experiment [9]. Description: torsin A mutant lysate binding on microarrays – cell lysate, small-molecule microarray, COS7 lysate, 635/667 nm fluorescence, primary screen (AID 1150).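 Note: score pools 667 nm emission and signal to noise measuring lysate protein binding.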 As to conditions: COS7 hTOR1A mutant lysate, 635 nm fluorescence, higher = more signal.
Experiment [10] has as its system Sonic hedgehog protein (Shh). The experiment in a line: Sonic hedgehog microarray binding compounds – biochemical, small-molecule microarray, 635/667 nm fluorescence, primary screen (AID 1151).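 Note: Shh protein binding to compounds spotted on small-molecule microarray slides; score combines spot fluorescence intensity with signal-to-noise across triplicate slides.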 As to conditions: 635 nm fluorescence, higher = more signal.

Calls of active or inactive are those of the source. Unless noted, the rule behind the calls is not given here.

Torsin-1A (Homo sapiens), sequence (O14656 whole entry, looked up): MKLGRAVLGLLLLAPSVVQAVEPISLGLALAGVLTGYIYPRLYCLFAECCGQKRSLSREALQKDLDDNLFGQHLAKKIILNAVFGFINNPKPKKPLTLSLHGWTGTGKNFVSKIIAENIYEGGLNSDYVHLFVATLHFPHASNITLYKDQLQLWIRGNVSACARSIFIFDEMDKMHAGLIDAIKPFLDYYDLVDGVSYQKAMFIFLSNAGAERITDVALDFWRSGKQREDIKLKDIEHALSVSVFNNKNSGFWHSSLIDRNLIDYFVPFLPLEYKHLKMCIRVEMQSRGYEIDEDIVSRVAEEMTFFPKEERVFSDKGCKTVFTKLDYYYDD
Streptavidin (Streptomyces avidinii), sequence (P22629 whole entry, looked up): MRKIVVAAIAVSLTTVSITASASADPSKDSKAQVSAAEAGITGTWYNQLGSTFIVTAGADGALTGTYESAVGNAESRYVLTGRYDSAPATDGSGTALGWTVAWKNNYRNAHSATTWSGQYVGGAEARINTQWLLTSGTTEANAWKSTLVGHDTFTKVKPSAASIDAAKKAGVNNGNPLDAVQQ

As for `C=CCC(OC(C)=O)[C@@H]1[C@@H](N(Cc2cccc3ccccc23)C(=O)Cc2ccc(OC)cc2)c2cc(OCCCO)ccc2N1C(=O)c1ccc(-c2ccccc2)cc1` (stereo not given in full), the composite z-score in [1] is -0.213; in experiment [6], 0.107; in experiment [7], -0.0762; in the experiment with Torsin-1A (Homo sapiens) [8], -0.452; with Torsin-1A (Homo sapiens) [9], 0.0437; in [10], 0.112. Further, the z-score in [2] was -1.22 (inactive); in experiment [3], 1.16 (inactive); in [4], 0.106 (inactive); in [5], -0.375 (inactive).

Turning to `COc1cc2c(cc1O)C(c1ccc(CN3CCCC3)cc1)N(Cc1cc3c(cc1Br)OCO3)CC2` (stereo not given), the composite z-score is -0.116 in [1]; 0.881 in [6]; -0.128 in experiment [7]; -0.231 with Torsin-1A (Homo sapiens) [8]; 0.513 with Torsin-1A (Homo sapiens) [9]; -1.01 in experiment [10]. For the same compound, the z-score was -3.59 (inactive) in experiment [2], -0.587 (inactive) in experiment [3], 0.389 (inactive) in experiment [4] and -0.0519 (inactive) in experiment [5].

For the compound `[N-]=[N+]=Nc1ccccc1C[C@]1(C(=O)N2CCOCC2)COC(c2ccc(OCCCO)cc2)=N1`, the composite z-score is 0.375 in [1]; 1.42 in [6]; 0.191 in experiment [7]; 0.442 with Torsin-1A (Homo sapiens) [8]; 0.507 with Torsin-1A (Homo sapiens) [9]; -1.01 in [10]. The z-score in [2] is -4.38 (inactive); in experiment [3], -0.33 (inactive); in [4] it was 0.344 (inactive); in [5], -0.687 (inactive).

For the compound `C=CCC(OC(C)=O)[C@@H]1[C@@H](N(Cc2ccc(-c3cccc(C(F)(F)F)c3)o2)C(=O)Cc2ccc(OC)cc2)c2cc(OCCCO)ccc2N1C(=O)c1ccc(-c2ccccc2)cc1` (stereo not given in full), the composite z-score in [1] was 0.0179; in experiment [6], 1.31; in [7] it was 0.153; in the experiment with Torsin-1A (Homo sapiens) [8] it was -0.368; with Torsin-1A (Homo sapiens) [9], -0.38; in experiment [10], 0.439. Besides, the z-score is -1.28 (inactive) in experiment [2], 0.198 (inactive) in experiment [3], 1.15 (inactive) in experiment [4] and 0.393 (inactive) in experiment [5].

Regarding `Cc1ccc(S[C@]2(C(=O)NCC(F)(F)F)CC(=O)N(Cc3cc(C(F)(F)F)cc(C(F)(F)F)c3)[C@@H]2c2ccc(CO)cc2)cc1`, the composite z-score in [1] is -0.824; in experiment [6] it was -0.638; in experiment [7], -0.0933; in the experiment with Torsin-1A (Homo sapiens) [8], -1.5; in the experiment with Torsin-1A (Homo sapiens) [9] it was -1.2; in [10] it was 0.319. In addition, the z-score in experiment [2] was -0.262 (inactive); in [3], 0.75 (inactive); in experiment [4], 0.182 (inactive); in experiment [5], -0.0993 (inactive).

`CC(=O)NCCCC[C@@H]1NC(=O)[C@@H]2C[C@H](C(=O)NCCCCCN)[C@H](c3ccc(O)cc3)N2C1=O`: the composite z-score in [1] turned out to be 0.66; in experiment [6], 0.977; in [7], 0.221; with Torsin-1A (Homo sapiens) [8], 1.14; with Torsin-1A (Homo sapiens) [9], 1.54; in experiment [10] it was 1.52. Besides, the z-score in experiment [2] is -0.224 (inactive); in experiment [3], 0.268 (inactive); in [4], 0.285 (inactive); in experiment [5] it was -0.389 (inactive).

For the compound `CCOc1cc(C(O)C2C=CC3C(=O)NC(=O)C3N2Nc2ccc(Cl)cc2Cl)ccc1O` (stereo not given), the composite z-score in experiment [1] was -0.0753; in [6], -0.431; in experiment [7] it was 0.0427; with Torsin-1A (Homo sapiens) [8] it was -0.662; with Torsin-1A (Homo sapiens) [9] it was -0.141; in experiment [10] it was -0.479. For the same compound, the z-score in [2] is 0.625 (inactive); in experiment [3] it was -0.542 (inactive); in experiment [4], 1 (inactive); in [5] it was -0.323 (inactive).

`CC(C)[Si]1(C(C)C)OCc2cc(-c3ccc(-c4ccc(Cl)c(Cl)c4)o3)nc(-c3ccccc3)c21`: the composite z-score in experiment [1] is -0.345; in [6], -0.832; in experiment [7] it was -0.295; with Torsin-1A (Homo sapiens) [8] it was -0.193; in the experiment with Torsin-1A (Homo sapiens) [9], -1.15; in [10], -0.128. Moreover, the z-score is -0.243 (inactive) in [2], -0.543 (inactive) in experiment [3], 0.484 (inactive) in experiment [4] and -0.272 (inactive) in experiment [5].

Regarding `C#Cc1cc2ccccc2oc1=O`, the composite z-score is -0.365 in experiment [1]; -1.47 in experiment [6]; -0.149 in experiment [7]; 0.173 in the experiment with Torsin-1A (Homo sapiens) [8]; -0.539 with Torsin-1A (Homo sapiens) [9]; -1.45 in experiment [10]. The z-score was -0.692 (inactive) in experiment [2], 0.534 (inactive) in [3], 0.136 (inactive) in experiment [4] and 6.19 (inactive) in experiment [5].

In the case of `CCOC(=O)C[C@H]1[C@H](OC(=O)Cc2ccc3c(c2)OCO3)[C@@H](NC(=O)C2CCCCC2)c2cc(OCCCO)ccc2N1C(=O)c1ccccc1`, the composite z-score in experiment [1] is -0.0729; in [6] it was 0.584; in experiment [7], -0.0313; in the experiment with Torsin-1A (Homo sapiens) [8], -0.0429; with Torsin-1A (Homo sapiens) [9] it was 0.0914; in experiment [10] it was 0.0725. Besides, the z-score is -0.0136 (inactive) in experiment [2], -1.38 (inactive) in experiment [3], 2.82 (inactive) in [4] and -1.27 (inactive) in experiment [5].

On to `O=C1C[C@]2(c3ccc([N+](=O)[O-])cc3)C(=O)N(C3CC3)c3cc(CO)ccc3[C@H]2N1CC12CC3CC(CC(C3)C1)C2`, for which the composite z-score was -0.178 in experiment [1]; -0.368 in [6]; -0.0403 in experiment [7]; -1.26 with Torsin-1A (Homo sapiens) [8]; 0.228 in the experiment with Torsin-1A (Homo sapiens) [9]; -0.7 in [10]. Moreover, the z-score in experiment [2] is -2.19 (inactive); in [3], 0.332 (inactive); in experiment [4] it was -0.179 (inactive); in experiment [5] it was 1.23 (inactive).

`O=C(O)[C@@H]1[C@@H]2C(=O)N(c3ccccc3)C(=O)[C@@H]2C[C@@H]1Sc1ccccc1`: the composite z-score in experiment [1] was -0.129; in experiment [6], -0.237; in [7], -0.389; with Torsin-1A (Homo sapiens) [8], -0.402; with Torsin-1A (Homo sapiens) [9] it was -1.03; in [10], -1.45. Further, the z-score is 0.739 (inactive) in experiment [2], 0.956 (inactive) in experiment [3], 0.379 (inactive) in experiment [4] and 0.774 (inactive) in experiment [5].

`CC[C@@H]1O[Si](C(C)C)(C(C)C)c2c1cc(-c1cc(C)c(OC)c(C)c1)nc2-c1ccc(Oc2ccccc2)cc1`: the composite z-score in experiment [1] is -0.216; in experiment [6], -0.21; in [7], -0.231; with Torsin-1A (Homo sapiens) [8], -0.851; with Torsin-1A (Homo sapiens) [9], -0.542; in experiment [10], 0.305. Further, the z-score is 0.0485 (inactive) in experiment [2], -0.523 (inactive) in [3], -0.491 (inactive) in experiment [4] and 0.316 (inactive) in experiment [5].

Turning to `CCCCCCCCCC(O)C1C=CC2C(=O)N(c3ccccc3)C(=O)C2N1Nc1cc(OC)c(OC)c(OC)c1` (stereo not given), the composite z-score is -0.128 in experiment [1]; 0.581 in experiment [6]; -0.0334 in experiment [7]; -1.45 with Torsin-1A (Homo sapiens) [8]; -0.241 in the experiment with Torsin-1A (Homo sapiens) [9]; -0.511 in [10]. The z-score in [2] was -4.06 (inactive); in experiment [3], 0.123 (inactive); in experiment [4] it was 0.815 (inactive); in experiment [5] it was -0.262 (inactive).
